Consider 18 compounds from PubChem BioAssay.

Assay [1] can be described thus: liver-stage malaria parasite load reduction – cell-based, known kinase inhibitor set, luminescence, hepatoma host viability (AID 624392).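 Also: infected cells incubated roughly two days before readout.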 The following applies: Plasmodium liver stage in hepatoma cells, luciferase luminescence, concentration not given here; liver cell % of control: measured here: host liver cell viability; parasite % of control: stronger effect = lower value.

A short description of assay [2]: altered dexamethasone sensitivity, NF-kB reporter, cell-based, luciferase, IL-1B stimulus (AID 624486).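 As to percent of negative control (+Dex): 100% = mean signal of vehicle control wells on the plate.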 The following applies: IL-1B + dexamethasone, luminescence; percent of negative control (+Dex): actives lie on both sides, concentration not given here; z-score: measured here: IL-1B alone, no Dex.
The target in assay [3] is Cellular tumor antigen p53 (Homo sapiens) (UniProt P04637). The assay can be described thus: GFP-p53 level modulators in HPV16+ cells – imaging, known kinase inhibitor set, EGFP/DsRed ratio (AID 1053116).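 Also: cells exposed to compounds for 24 h at 37 °C before reading.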 The following applies: GFP-p53 stability, stronger effect = higher value; EGFP object count: measured here: GFP-p53 positive objects count.
Cellular tumor antigen p53 (Homo sapiens), sequence (P04637 whole entry, looked up): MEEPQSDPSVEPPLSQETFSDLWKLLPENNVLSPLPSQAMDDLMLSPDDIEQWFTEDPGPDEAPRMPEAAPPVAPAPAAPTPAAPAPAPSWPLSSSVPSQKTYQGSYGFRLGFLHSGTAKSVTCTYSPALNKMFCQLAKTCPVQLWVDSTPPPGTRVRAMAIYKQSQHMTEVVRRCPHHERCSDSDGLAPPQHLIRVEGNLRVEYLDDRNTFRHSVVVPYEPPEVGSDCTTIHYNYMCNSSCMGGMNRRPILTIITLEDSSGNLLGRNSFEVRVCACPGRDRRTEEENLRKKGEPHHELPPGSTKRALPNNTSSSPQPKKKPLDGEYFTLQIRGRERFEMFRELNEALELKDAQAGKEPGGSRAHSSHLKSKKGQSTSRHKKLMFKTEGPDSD
A short description of assay [4]: inducers of IRF3 signaling, differentiated THP-1 – cell-based, PMA-stimulated THP-1, luminescence (AID 1053176). The following applies: PMA-differentiated THP-1, IRF3 reporter luminescence; stronger effect = higher value.
A short description of assay [5]: C. elegans survival during P. aeruginosa infection – whole organism (AID 651566).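 Also: tested at 14 µM; sign flipped so higher z means a lower ratio.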 The following applies: C. elegans killed by P. aeruginosa, survival ratio.
The nature of assay [6]: pro-inflammatory signaling induction in mouse macrophages – cell-based, murine, luminescence (AID 652131). The following applies: murine macrophage pro-inflammatory reporter, stronger effect = higher value.
Assay [7] in a line: MELAS cybrid and Rieske KO viability enhancers – cell-based, MELAS cybrids, Rieske KO mouse fibroblasts, CellTiter-Glo, primary screen (AID 1508586;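 active = mean z-score across replicates of 1.96 or higher in either the MELAS or the Rieske mutant cell line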;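 also: z relative to plate mean and SD of compound and empty wells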). The following applies: low glucose. For orientation: Cellular ATP, detected with luciferase, serves as a proxy for viable cell number.

The structures appear in SMILES notation. Calls of active or inactive are those of the source. Unless noted, no rule for the calls is given here.

Take `Cn1c(=O)c(Oc2ccc(F)cc2F)cc2cnc(NC(C)(C)CO)nc21`: in assay [1], the liver cell % of control came out at 114% and the parasite % of control is 73.2% (inactive). In assay [2], the percent of negative control (+Dex) was 106% (inactive) and the z-score stood at 1.07. Further, in assay [3], the EGFP object count was determined as 3 and the EGFP/DsRed ratio was 0.148 (inactive). For the same compound, in assay [4], the fraction signal is 0.023 (inactive).
In assay [1], `O=C(NC1NNC2CC(c3ccccc3)CCC21)C1CC1` (stereo not given) yielded a liver cell % of control of 191%. Moreover, the parasite % of control in assay [1] was 74.3% (inactive). Besides, the percent of negative control (+Dex) in assay [2] is 104% (inactive). Besides, the z-score in assay [2] is 0.375; in assay [5], -1.73 (inactive); in assay [6], 0.532 (inactive); in assay [7] (MELAS cybrid survival, CellTiter-Glo 48 h, stronger effect = higher value) it was -0.677 (inactive); in assay [7] (Rieske KO mouse fibroblast survival, CellTiter-Glo 72 h), -0.221. Also, the EGFP object count in assay [3] stood at 2.5. Moreover, in assay [3], the EGFP/DsRed ratio was 0.139 (inactive). Moreover, in assay [4], the fraction signal was 0.012 (inactive).
With `CC(=O)NC(Cc1ccc(OP(=O)(O)O)cc1)C(=O)NC1CCC(=O)N2CCCC(C(=O)NCc3cccc4ccccc34)N2C1=O` (stereo not given), in assay [1], the liver cell % of control is 98.5% and the parasite % of control is 45.1% (inactive). Besides, in assay [2], the percent of negative control (+Dex) was 100% (inactive) and the z-score was -0.165. In assay [3], the EGFP object count was 8 and the EGFP/DsRed ratio is 0.214 (inactive). Moreover, the fraction signal in assay [4] was -0.0075 (inactive).
For the compound `Nc1c(C(=O)c2cccc(OCC(O)CO)c2)cnn1-c1ccc(F)cc1` (stereo not given), in assay [1], the liver cell % of control turned out to be 125% and the parasite % of control was 58.2% (inactive). In addition, in assay [2], the percent of negative control (+Dex) is 110% (inactive) and the z-score was 1.27. Also, in assay [3], the EGFP object count was found to be 1.5 and the EGFP/DsRed ratio is 0.00398 (inactive). Also, the fraction signal in assay [4] was -0.0115 (inactive).
`O=C1NC(=NCc2cccs2)SC1Cc1ccc2ncccc2c1` (stereo not given): in assay [1], the liver cell % of control is 108% and the parasite % of control was 12.8% (inactive). Further, in assay [2], the percent of negative control (+Dex) was 96% (inactive) and the z-score was -0.14. Moreover, in assay [3], the EGFP object count was 2.5 and the EGFP/DsRed ratio was 0.109 (inactive). For the same compound, the fraction signal in assay [4] is 0.0035 (inactive).
As to `COc1ccc(C2=C(c3cn(C)c4ccccc34)C(=O)NC2=O)cc1`, in assay [1], the liver cell % of control is 131% and the parasite % of control is 39.3% (inactive). In assay [2], the percent of negative control (+Dex) was 108% (inactive) and the z-score is -0.1. For the same compound, in assay [3], the EGFP object count was determined as 5.5 and the EGFP/DsRed ratio was 0.214 (inactive). Moreover, in assay [4], the fraction signal was -0.0115 (inactive).
As for `Cn1cc(C2=C(c3c4n(c5ccccc35)CC(CN)C4)C(=O)NC2=O)c2ccccc21` (stereo not given), in assay [1], the liver cell % of control stood at 97.6% and the parasite % of control was 48.9% (inactive). Further, in assay [2], the percent of negative control (+Dex) is 100% (inactive) and the z-score was -0.23. In assay [3], the EGFP object count stood at 6.5 and the EGFP/DsRed ratio was 0.00726 (inactive). Also, the fraction signal in assay [4] is -0.005 (inactive).
Take `CNC(C#Cc1c(F)ccc2c1C(=Cc1[nH]ccc1OC)C(=O)N2)CO` (stereo not given): in assay [1], the liver cell % of control is 129% and the parasite % of control was 62.7% (inactive). Further, in assay [2], the percent of negative control (+Dex) is 144% (active) and the z-score is 1.07. Moreover, in assay [3], the EGFP object count came to 51.5 and the EGFP/DsRed ratio is 0.055 (inactive). For the same compound, in assay [4], the fraction signal was 0.001 (inactive).
As to `Cc1[nH]n(-c2ccccc2)c(=O)c1C(=O)c1ccccc1`, in assay [1], the liver cell % of control came out at 103% and the parasite % of control is 53.4% (inactive). For the same compound, in assay [2], the percent of negative control (+Dex) is 97% (inactive) and the z-score came out at 0.12. In assay [3], the EGFP object count is 5 and the EGFP/DsRed ratio is 0.115 (inactive). Moreover, the fraction signal in assay [4] is -0.0005 (inactive).
As to `CS(=O)(=O)N1CCC(Nc2ncc(C(=O)c3c(F)cccc3F)c(N)n2)CC1`, in assay [1], the liver cell % of control is 89.5% and the parasite % of control is 70.6% (inactive). Further, in assay [2], the percent of negative control (+Dex) is 88.5% (inactive) and the z-score was -0.28. Besides, in assay [3], the EGFP object count was determined as 2 and the EGFP/DsRed ratio is 0.123 (inactive). Moreover, the fraction signal in assay [4] is -0.005 (inactive).
Turning to `CNCC#Cc1c(F)ccc2c1C(=Cc1[nH]ccc1OC)C(=O)N2`, in assay [1], the liver cell % of control was determined as 149% and the parasite % of control is 6.77% (inactive). Further, in assay [2], the percent of negative control (+Dex) is 162% (active) and the z-score was 1.97. In addition, in assay [3], the EGFP object count was 39 and the EGFP/DsRed ratio is 0.619 (inactive). The fraction signal in assay [4] is -0.0115 (inactive).
On to `O=C1NC(=O)C(c2c[nH]c3ccccc23)C1c1c[nH]c2ccccc12` (stereo not given), for which, in assay [1], the liver cell % of control came out at 102% and the parasite % of control was 41.2% (inactive). For the same compound, in assay [2], the percent of negative control (+Dex) is 100% (inactive) and the z-score was 0.125. Further, in assay [3], the EGFP object count came to 2.5 and the EGFP/DsRed ratio was 0.0298 (inactive). The fraction signal in assay [4] is -0.0005 (inactive).
For `CC(=O)NC(Cc1ccc(OP(=O)(O)O)cc1)C(=O)NC1CCC(=O)N2CCCC(C(=O)NCc3ccc(Cl)cc3)N2C1=O` (stereo not given), in assay [1], the liver cell % of control came to 96.1% and the parasite % of control was 45.1% (inactive). In assay [2], the percent of negative control (+Dex) was 95.5% (inactive) and the z-score was found to be 0.05. Moreover, in assay [3], the EGFP object count worked out at 3.5 and the EGFP/DsRed ratio was 0.276 (inactive). Moreover, the fraction signal in assay [4] is -0.003 (inactive).
Turning to `Cn1cc(C2=C(c3c4n(c5ccccc35)CCCCC4)C(=O)NC2=O)c2ccccc21`, in assay [1], the liver cell % of control stood at 80.1% and the parasite % of control was 66.1% (inactive). In assay [2], the percent of negative control (+Dex) is 100% (inactive) and the z-score was -0.31. Further, in assay [3], the EGFP object count amounted to 7 and the EGFP/DsRed ratio was 0.223 (inactive). Further, in assay [4], the fraction signal was -0.005 (inactive).
With `Cn1cc(C2=C(c3cn(C)c4ccc(Cl)cc34)C(=O)NC2=O)c2ccccc21`, in assay [1], the liver cell % of control was determined as 77% and the parasite % of control is 33.5% (inactive). In assay [2], the percent of negative control (+Dex) was 114% (inactive) and the z-score was -1.06. For the same compound, in assay [3], the EGFP object count amounted to 156 and the EGFP/DsRed ratio is 0.929 (active). In addition, in assay [4], the fraction signal is -0.0075 (inactive).
`CC(=O)NC(Cc1ccc(OP(=O)(O)O)cc1)C(=O)NC1CCC(=O)N2CCCC(C(=O)NCc3ccccc3)N2C1=O` (stereo not given): in assay [1], the liver cell % of control amounted to 105% and the parasite % of control is 55% (inactive). In assay [2], the percent of negative control (+Dex) is 102% (inactive) and the z-score was 0.685. Moreover, in assay [3], the EGFP object count was found to be 1.5 and the EGFP/DsRed ratio is 0.0487 (inactive). Further, the fraction signal in assay [4] was -0.0115 (inactive).
Regarding `Nc1c(C(=O)c2cccc(-c3ccc[n+]([O-])c3)c2)cnn1-c1ccc(F)cc1F`, in assay [1], the liver cell % of control came to 105% and the parasite % of control is 45.9% (inactive). In assay [2], the percent of negative control (+Dex) is 101% (inactive) and the z-score worked out at 0.065. In assay [3], the EGFP object count is 3.5 and the EGFP/DsRed ratio is 0.063 (inactive). Besides, the fraction signal in assay [4] was -0.0155 (inactive).
Consider `Nc1[nH]nc2nc(-c3cccs3)cc(C(F)(F)F)c12`, for which, in assay [1], the liver cell % of control turned out to be 104% and the parasite % of control is 41.7% (inactive). Also, in assay [2], the percent of negative control (+Dex) is 73% (active) and the z-score was -2.23. In assay [3], the EGFP object count is 4 and the EGFP/DsRed ratio is 0.138 (inactive). For the same compound, the fraction signal in assay [4] was -0.0165 (inactive).
